# Several values for one entry are separate records, joined by “and”; a condition that tells them apart may be missing. Equal values may be shown once. About 83,000 compounds went through this panel and 20% of them were active in at least one assay; those are over-represented in the sample as a whole.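 Single-concentration screen, 48 h exposure, 96-well plates. Endpoint: percent growth. Below 10 = active.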 Activity calls are given as the source filed them.
# System: HL-60(TB) leukemia
# Experiment: NCI-60 one-dose screen, 48 h (100 = growth as untreated, 0 = no growth, -100 = all killed)
# Conditions: 10 µM unless noted
row,SMILES,growth
1,Cn1cc([C@@H]2Nc3ccc4[nH]ncc4c3[C@H]3[C@H]4CCC(C4)[C@H]32)c(C(F)(F)F)n1,7.12% (active)
2,COc1cc2cc(COc3nccc(-c4ccc(Cl)cc4)n3)c(=O)[nH]c2cc1OC,70.2% (inactive)
3,O=C(Nc1ccc(Br)cc1F)c1cc(F)ccc1O,-19.7% (active)
4,CC(=O)Nc1nc(C)c(C(=O)NNC=O)s1,104% (inactive)
5,CSc1ccc(C(=O)C[n+]2cccc(C)c2)cc1,102% (inactive)
6,COc1ccc(C2c3cccn3-c3ccccc3N2C(C)=O)cc1 (centres undefined),-49.9% (active)
7,CCOC(=O)c1c(C)nc2c(c1N)CC(=O)N2Cc1cc(F)cc(Cl)c1,79.1% (inactive)
8,OCCCC1CCN(C(Cc2ccccc2)c2ccccc2)CC1 (centres undefined),95.8% (inactive)
9,Clc1cc2c(c(CSc3nc4ccccc4n4cccc34)c1)OCOC2,84.9% (inactive)
10,C/C(=N\NC(=O)c1sc(=S)n(C)c1N)c1cc2ccccc2o1,26.6% (inactive)
11,COc1cc(/C=C2\Oc3cc(OCCCN4CCCC4)ccc3C2=O)cc(OC)c1,72.5% (inactive)
12,C=C(C)[C@@H]1CC[C@]2(C(=O)NCC#CCN3CCN(C)CC3)CC[C@]3(C)[C@H](CC[C@@H]4[C@@](C)(CCC#N)[C@H](C(=C)C)CC[C@]43C)[C@@H]12,10.9% (inactive)
13,O=C(/C=C/C=C/c1ccc2c(c1)OCO2)N/N=C\c1ccc(O)cc1O,-0.489% (active)
14,Cn1ccnc1C(=O)/C=C/c1ccc(CC(=O)Nc2ccc(C(F)(F)F)cc2)cc1,-2.06% (active)
15,O=C(Cc1ccccc1)c1ccc(Cl)cc1,111% (inactive)
16,CN1C(=O)N(C)C2Nn3c(s/c(=C\c4ccc(C(F)(F)F)cc4)c3=O)=NC21 (centres undefined),98.9% (inactive)
17,COc1ccc(/C=N\NC(=O)c2cc(-c3ccc(Br)cc3)n(-c3ccc(S(N)(=O)=O)cc3)n2)cc1,33.5% (inactive)
18,COc1ccc(CN2C(=O)/C(=C\c3cc(OC)c(OC)c(OC)c3)c3ccccc32)cc1,-16.2% (active)
19,CC(=O)C1CCC2C3CC=C4CC(SC(=N)N)CCC4(C)C3CCC12C (centres undefined),-17.6% (active)
20,C=CCc1cc(C(C)=O)cc(OC)c1O,71.1% (inactive)

row,SMILES,growth
1,Cc1c(Cc2ccccc2)c(=O)oc2c(C)c(OCc3n[nH]c(=S)o3)ccc12,69.7% (inactive)
2,Cc1cccc(CO)c1,109% (inactive)
3,COc1ccc(OC)c(Nc2nc(-c3c(C)nc4sccn34)cs2)c1,67.9% (inactive)
4,COc1cc2nc(Cl)nc(Nc3cccc(C(=O)/C=C/c4ccc(Br)cc4)c3)c2cc1OC,77.8% (inactive)
5,c1ccc(CO[C@H]2CO[C@H]3[C@@H]2OC[C@H]3OCc2ccccc2)cc1,88.4% (inactive)
6,COc1ccc(-c2nc3ccccn3c2/C=C/C(=O)c2cc(OC)c(OC)c(OC)c2)cc1,49.9% (inactive)
7,CC(=O)Nc1ncc(S(=O)(=O)c2ccc([N+](=O)[O-])cc2)s1,113% (inactive)
8,Clc1ccc(/C=C/c2ccc3ccccc3n2)cc1,-14.2% (active) and 77.3% (inactive) and 60.8% (inactive)
9,N#Cc1cccc(/C=C(/C(=O)c2ccccc2)c2ccccc2)c1,43.7% (inactive)
10,C/C(=C(/c1ccc(Cl)cc1)c1ccc(OCCN2CCCC2)cc1)c1ccc(Cl)cc1,69.5% (inactive)
11,COc1ccc(-c2cn(-c3cccc(C(=O)/C=C/c4ccc(O)c(OC)c4)c3)c(=O)[nH]2)cc1,-2.62% (active)
12,CCCCCCCC12Cc3ccccc3C1=Nc1c(c3ccccc3n1C)C2=O (centres undefined),91.4% (inactive)
13,O=[N+]([O-])c1cnc(Sc2ccncn2)c([N+](=O)[O-])c1,11.3% (inactive)
14,CN(C)CCCOc1cccc(NC2=C(Cl)C(=O)C(Nc3cccc(OCCCN(C)C)c3)=C(Cl)C2=O)c1,-53.2% (active)
15,CNC(=O)NCC1OC(n2cnc3c(NC(=O)Nc4ccccc4)ncnc32)C(O[Si](C)(C)C(C)(C)C)C1O[Si](C)(C)C(C)(C)C (centres undefined),23.5% (inactive)
16,COc1c(B(O)O)cccc1-c1nc2c(F)cc3[nH]ncc3c2c2c1CCCC2,-28.3% (active)
17,NS(=O)(=O)N(c1cc(C(F)(F)F)cc(C(F)(F)F)c1)C1CCN(Cc2ccc(C(F)(F)F)cc2)CC1,37.3% (inactive)
18,CCNC1(NC#N)CCCCC1,96.8% (inactive)
19,COc1cc(NCCCCN=C(N)N)c2ncccc2c1,103% (inactive)

# Source: PubChem BioAssay (NCI)
